Hits are enriched below; roughly 2.8% of the tested compounds scored in any of these assays.
Peg3 promoter – reduces Peg3 promoter-driven luciferase expression in HeLa; HeLa PEG-Prom luciferase reporter, luminescence, overnight; inhibition, % at 20 µM; 360,000 compounds, 1.7% hits;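 active = inhibition of at least 50% at 20 µM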
KKLEB tox – counter-screen for CF NF-kB inhibitors: cytotoxicity; activity change (cytotoxicity), % at 5 µM; AID 602141; 360,000 compounds, 0.36% hits; KKLEB CF airway cells viability, ATPlite luminescence, overnight; hits give low values; cells stimulated with P. aeruginosa culture filtrate;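 active = corrected activity change at or below -50% at 5 µM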
Shn3 inh set2 – Schnurri-3 reporter inhibition in Clone20 osteoblasts. Clone20 osteoblast Shn3 3'UTR firefly luciferase, 24 h. inhibition, % at 12.5 µM. 360,000 compounds, 0.52% hits. AID 588674;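 active = mean inhibition of at least 75% with every replicate also reaching 75%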;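 note: 0% = median of neutral control wells and 100% = pilot-screen positive control compound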
HIF-2a block – inhibitors of HIF-2a; 786-0 RCC cells HIF-2a reporter, luciferase luminescence, overnight; inhibition, % at 18.8 µM; 360,000 compounds, 0.72% hits; AID 624352;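 active = inhibition of the luminescence signal of 40% or more relative to plate controls, in a single-dose primary screen at 18.75 µM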
TRPM1 prom inh – reduces MITF-dependent TRPM1 promoter luciferase signal | SK-MEL-5 TRPM1 promoter luciferase, 24 h | inhibition, % at 12.5 µM | 330,000 compounds, 0.83% hits | AID 488899;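 active = mean inhibition across replicates of 60% or more, whatever share of single replicates reaches that level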
CF NFkB block – blocks PAF-induced NF-kB reporter in cystic fibrosis cells; AID 588850; 360,000 compounds, 0.86% hits; inhibition, % at 5 µM; KKLEB NF-kB-GFP reporter, GFP fluorescence overnight;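 active = at least 50% inhibition at 5 µM, scaled per plate between neutral and stimulator controls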;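 note: PAF is a Pseudomonas aeruginosa culture filtrate used as stimulus; plate controls were PAF-stimulated DMSO wells for no effect and unstimulated DMSO wells for full effect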
* = called active by the depositor; · = not tested or not shown.

SMILES | Peg3 promoter | KKLEB tox | Shn3 inh set2 | HIF-2a block | TRPM1 prom inh | CF NFkB block
CC1=CC(C)(C)Nc2ccc(OC(=O)C(Cc3ccccc3)N3C(=O)c4ccccc4C3=O)cc21 (stereo not given) | 4 | 3 | 30 | 81* | 17 | 13
Cc1ccc(C)c(C(=O)CCC(=O)Nc2ccc(N3CCN(C)CC3)cc2C)c1 | 0 | -9 | -3 | -24 | -12 | 0
OC(Cc1cccc(Br)c1)c1ncc(-c2cccc(C(F)(F)F)c2)[nH]1 (stereo not given) | 50* | -11 | 8 | -26 | · | 16
COC(=O)c1cc(S(=O)(=O)N2CCN(c3ccccc3F)CC2)c[nH]1 | -1 | -12 | 30 | 10 | 0 | 8
Cc1ccc2nc(-c3cccnc3)cc(C(=O)N3CCN(c4ccc([N+](=O)[O-])cc4)CC3)c2c1 | 100* | -21 | 18 | 19 | 8 | 3
CCCCNC(=O)O[C@@H]1C[C@H]2CCCC(=O)N3CC[C@@H](C1)[C@@H]23 | -11 | -11 | -6 | 1 | -3 | 11
O=C(O)CCCCCCCC(=O)O | 1 | -13 | 19 | 0 | -5 | -5
O=[N+]([O-])c1ccc(NCc2ccccc2N2CCC(CO)CC2)nc1 | -4 | -6 | -104 | 2 | -2 | -1
CN(C)CCN(C)Cc1ccccc1Sc1cccc2ccccc12 | 102* | -12 | 11 | 3 | 44 | 28
COc1ccc(CC2=CC(=O)c3ccccc3C2=O)cc1 | 47 | 12 | 89* | 22 | 8 | 52*
O=C(NC(Nc1nc2ccc([N+](=O)[O-])cc2s1)(C(F)(F)F)C(F)(F)F)c1ccccc1Cl | 65* | -53* | 90* | 15 | 75* | 45
CC(=O)c1ccc(NC(=O)c2cn(C)c(=O)c3ccccc23)cc1 | 0 | 0 | -30 | -50 | · | -40
COCCCNCCOc1ccc(C(C)(C)c2ccccc2)cc1 | 25 | -14 | -8 | 9 | -9 | 4
Cc1nn(-c2ccccc2)c(Cl)c1/C=N/NC(N)=O | -23 | -13 | 8 | -88 | 4 | -8
COc1cc2c(cc1N/C=C(\C#N)c1nc(-c3ccccc3)cs1)oc1ccccc12 | 61* | -18 | -20 | 12 | -22 | 1
CC(C)c1nc(SCc2c(F)cccc2Cl)c2c(=O)n(C)c(=O)n(C)c2n1 | 63* | 8 | 4 | 6 | -15 | 3
OCCN1CCN(CC/C=C2/c3ccccc3Sc3ccc(Cl)cc32)CC1 | 87* | -3 | -13 | -17 | 0 | 18
O=C1/C(=C/Nc2ccc3c(c2)OCO3)CCc2ccccc21 | 10 | -53* | -6 | -28 | 15 | -18
CCCCN(C)CC(O)Cn1cc(/C=C/C(=O)c2ccc(C)cc2)c2ccccc21 (stereo not given) | 100* | -8 | -2 | -52 | 7 | 16
COc1ccc(CCN2C(=O)c3cccc4cccc(c34)C2=O)cc1OC | 8 | 16 | 14 | -2 | 6 | -16
N#C/C(=N\Nc1cccc(C(F)(F)F)c1)C(=O)c1csc(-c2cccnc2)n1 | 26 | -40 | 6 | -29 | 4 | 53*
CS(=O)(=O)N(CCC#N)Cc1ccc(/C=C2\C(=O)Nc3ccccc32)o1 | 16 | -6 | 6 | 18 | -8 | 50*
COCC(C)N1C(=O)Cc2c1nc(N)c1c(N)nc(N3CCN(c4ccccc4F)CC3)c(C#N)c21 (stereo not given) | 55* | -15 | 73 | 21 | 28 | 6
CC1=C(C(=O)c2ccccc2)C(c2ccc(N3CCOCC3)cc2)NC(=O)N1 (stereo not given) | 1 | -8 | -9 | 3 | -7 | 1
Cc1ccc(-n2sc3cc(F)ccc3c2=O)c(C)c1 | 28 | 6 | 16 | -32 | · | 27
Cc1ccc(C(=O)Nc2cccc(C(F)(F)F)c2)cc1NC(=O)c1csc(-c2ccncc2)n1 | 39 | -3 | 23 | -29 | -8 | 29
CCC(C)N(C(=O)COC(=O)c1ccc(N)c([N+](=O)[O-])c1)C1CCS(=O)(=O)C1 (stereo not given) | 12 | 3 | 1 | 14 | · | -4
Cc1ccc(-n2ncc3c2CCCC3NC(=O)c2ccoc2)cc1C (stereo not given) | 2 | -13 | 20 | 10 | 21 | 6
CCOC(=O)c1c(C)sc2c1N(C(=O)CCl)c1cc(Cl)ccc1S2 | 87* | -76* | 11 | 91* | 82* | 69*
COc1ccc(-c2cnc(C(O)c3ccc(C(C)(C)C)cc3)[nH]2)cc1 (stereo not given) | -5 | -5 | 14 | -3 | · | 11

Screening results (PubChem BioAssay)
